Tests used:
[1] = target: RUNX1 (UniProt Q01196); experiment: RUNX1 binding intensity (PBM fluorescence), RUNX1 alone (arbitrary fluorescence units); higher = stronger binding; settings: RUNX1 concentration 2 nM; ETS1 concentration 0 nM
Experimental: (§1)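 Cooperative gcPBM on 36-bp genomic probes with neighbouring ETS1 and RUNX1 sites. Recombinant human RUNX1 (2 nM) was incubated alone or with ETS1 (25 nM) and detected with anti-RUNX1 antibody plus Alexa488 secondary. Values are medians over 4 replicate spots; the RUNX1+ETS1 data were normalised to the RUNX1-only data. The probes sit in constant array flanks that are not printed.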

[2] = target: RUNX1 (UniProt Q01196); experiment: RUNX1 binding intensity (PBM fluorescence) in presence of ETS1, normalised to RUNX1-only experiment (arbitrary fluorescence units); higher = stronger binding; settings: RUNX1 concentration 2 nM; ETS1 concentration 25 nM
Experimental: as §1

[3] = target: T1, ETS1 (UniProt P14921); experiment: ETS1 binding intensity (PBM fluorescence) in presence of RUNX1, normalised to ETS1-only experiment (arbitrary fluorescence units); higher = stronger binding; settings: ETS1 concentration 1 nM; RUNX1 concentration 25 nM
T1 sequence: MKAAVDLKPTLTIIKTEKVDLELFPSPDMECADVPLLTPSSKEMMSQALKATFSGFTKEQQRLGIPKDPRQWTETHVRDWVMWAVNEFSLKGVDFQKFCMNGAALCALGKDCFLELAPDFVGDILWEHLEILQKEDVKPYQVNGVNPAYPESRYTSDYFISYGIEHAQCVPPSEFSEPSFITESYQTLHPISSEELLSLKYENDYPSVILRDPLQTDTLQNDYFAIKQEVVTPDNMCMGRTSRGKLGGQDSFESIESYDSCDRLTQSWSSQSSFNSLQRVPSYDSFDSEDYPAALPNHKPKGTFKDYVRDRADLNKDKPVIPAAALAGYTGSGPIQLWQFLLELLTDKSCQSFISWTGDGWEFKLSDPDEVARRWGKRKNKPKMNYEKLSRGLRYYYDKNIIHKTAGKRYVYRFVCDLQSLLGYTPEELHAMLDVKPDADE
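Wherever RUNX1 binding intensity (PBM fluorescence) in presence of ETS1, normalised to RUNX1-only experiment is given: Full-length recombinant human ETS1 or RUNX1 bound to double-stranded 36-bp genomic probes on microarrays, detected by protein-specific primary antibody and Alexa488 secondary, spot fluorescence as median of four replicate spots.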
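Wherever RUNX1 binding intensity (PBM fluorescence), RUNX1 alone is given: Full-length recombinant human RUNX1 bound to double-stranded 36-bp genomic probes on a high-density microarray, scored as Alexa488 fluorescence per spot via anti-RUNX1 antibody, median of four replicate spots.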

Sequence of RUNX1 (Q01196 whole entry): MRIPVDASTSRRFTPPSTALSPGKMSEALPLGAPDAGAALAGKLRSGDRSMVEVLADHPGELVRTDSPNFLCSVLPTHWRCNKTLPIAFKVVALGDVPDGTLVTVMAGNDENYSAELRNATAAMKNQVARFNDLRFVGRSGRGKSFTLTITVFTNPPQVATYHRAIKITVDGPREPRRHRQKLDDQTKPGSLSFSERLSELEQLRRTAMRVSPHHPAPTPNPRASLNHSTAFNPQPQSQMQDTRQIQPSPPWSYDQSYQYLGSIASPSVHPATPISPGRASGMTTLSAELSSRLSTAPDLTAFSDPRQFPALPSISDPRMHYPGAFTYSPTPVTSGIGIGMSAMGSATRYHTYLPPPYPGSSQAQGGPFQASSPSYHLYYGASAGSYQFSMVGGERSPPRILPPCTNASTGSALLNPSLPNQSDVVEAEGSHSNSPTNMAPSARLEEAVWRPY

| Sequence | RUNX1 binding intensity [1] | RUNX1 binding intensity [2] | ETS1 binding intensity [3] |
| --- | --- | --- | --- |
| GTCCCCTGAATTTTCCTGTGGTTCTTATCACCAGGT | 1180 | 1360 | – |
| ACCACACTTCCCAGGAGTCTCTGCGGCCGCGCGGAG | 938 | 801 | – |
| TTACCCCAGGAAAAGCCTCCTCACCGCAGTGACCAG | 998 | 905 | – |
| GACAGTTTTCCGGCCTAGTTTGCGGCTGCTCCTGCC | 830 | 2440 | – |
| GGCGAGGCTGAGAGGAAACCACACTCTCACTGGGGT | 933 | 921 | – |
| CCGCCCCCGGACGGTCACAGCACCCAAACCGCAGGC | 2740 | 3240 | – |
| ACGGTGCGTTTCCCCAACTACACCGCACGTCACGGA | 988 | 827 | – |
| GGGGGAAGCTTCCTGAGGTGAAATAGACCGCTGTGC | 735 | 960 | – |
| CAGTTTATCCTGTGAGAGCCTTGTGGTTCCTACTAA | 773 | 859 | – |
| TTGTTCCACCCCCGCGGAAACCGCTGCTCGCTGGGC | 913 | 965 | – |
| CTCACTTCCCCGGCAGCTCCCTCGCCCCGACCGCAG | 1910 | 2740 | 479 |
| TGGGTGCCGGATTCGGTGAGTGTGGTTCTCATGATG | 654 | 895 | – |
| AAGAACCTAGAGGATGTGTGGTTTTATGTGCAGGGT | 914 | 1150 | 1830 |
| CACTTCCTCTGTGACTGCAGGTTTCCAACCACAAGC | 988 | 2370 | 1510 |

Reference: the supplement of paper PMC10681739
